Measured values: PubChem BioAssay AID1159580 (chemical genetic matrix, 2015)
Screen size: about 5,500 compounds; about 2,000 (36%) were called active. Inconclusive results (about 18%) are left out. This is one part of the list. Unmarked numbers belong to inactive results. No stated cut-off is given here; in the data, active means normalized growth mostly below about 0.91 (no sharp cut-off); inconclusive means no clear call, values can overlap the other calls; inactive means mostly above about 0.92.

Experiment: chemical genetic growth profiling, strain panel (AID 1159580);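 further: tested at 20 µM; growth read once vehicle control cultures reached saturation at 30 °C; 1 = growth at the plate median or of vehicle wells; lower values mean less growth of the strain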
Conditions: growth OD
[1] = S. cerevisiae deletion strains, locus YAL013W, strain DEP1, hits give low values
[2] = S. cerevisiae deletion strains, locus YBR021W, strain FUR4, hits give low values
[3] = S. cerevisiae deletion strains, locus YBR229C, strain ROT2, hits give low values
[4] = S. cerevisiae deletion strains, locus YCL029C, strain bik1, hits give low values
[5] = S. cerevisiae deletion strains, locus YDL035C, strain GPR1, hits give low values
[6] = S. cerevisiae deletion strains, locus YDL074C, strain BRE1, hits give low values
[7] = S. cerevisiae deletion strains, locus YDL101C, strain DUN1, hits give low values
[8] = S. cerevisiae deletion strains, locus YDL134C, strain PPH21, hits give low values
[9] = S. cerevisiae deletion strains, locus YDL185W, strain tfp1, hits give low values
[10] = S. cerevisiae deletion strains, locus YDL192W, strain arf1, hits give low values
[11] = S. cerevisiae deletion strains, locus YDR101C, strain arx1, hits give low values
[12] = S. cerevisiae deletion strains, locus YDR150W, strain NUM1, hits give low values
[13] = S. cerevisiae deletion strains, locus YDR162C, strain NBP2, hits give low values
[14] = S. cerevisiae deletion strains, locus YDR318W, strain mcm21, hits give low values
[15] = S. cerevisiae deletion strains, locus YDR388W, hits give low values
[16] = S. cerevisiae deletion strains, locus YDR502C, strain sam2, hits give low values
[17] = S. cerevisiae deletion strains, locus YEL061C, strain CIN8, hits give low values
[18] = S. cerevisiae deletion strains, locus YER110C, hits give low values
[19] = S. cerevisiae deletion strains, locus YER155C, strain BEM2, hits give low values
[20] = S. cerevisiae deletion strains, locus YER167W, strain BCK2, hits give low values
[21] = S. cerevisiae deletion strains, locus YGL078C, strain dbp3, hits give low values
[22] = S. cerevisiae deletion strains, locus YGL086W, strain mad1, hits give low values
[23] = S. cerevisiae deletion strains, locus YGL248W, strain PDE1, hits give low values
[24] = S. cerevisiae deletion strains, locus YGR078C, strain PAC10, hits give low values
[25] = S. cerevisiae deletion strains, locus YGR135W, strain pre9, hits give low values
[26] = S. cerevisiae deletion strains, locus YGR229C, strain SMI1, hits give low values
[27] = S. cerevisiae deletion strains, locus YGR252W, strain gcn5, hits give low values
[28] = S. cerevisiae deletion strains, locus YHR030C, strain SLT2, hits give low values
[29] = S. cerevisiae deletion strains, locus YHR079C, strain IRE1 (second series), hits give low values
[30] = S. cerevisiae deletion strains, locus YHR094C, strain hxt1, hits give low values
[31] = S. cerevisiae deletion strains, locus YHR129C, strain ARP1, hits give low values
[32] = S. cerevisiae deletion strains, locus YHR200W, strain rpn10, hits give low values
[33] = S. cerevisiae deletion strains, locus YIL066C, strain RNR3, hits give low values
[34] = S. cerevisiae deletion strains, locus YIL073C, strain SPO22, hits give low values
[35] = S. cerevisiae deletion strains, locus YIL125W, strain kgd1, hits give low values
[36] = S. cerevisiae deletion strains, locus YIR030C, strain dcg1, hits give low values
[37] = S. cerevisiae deletion strains, locus YJL095W, strain BCK1, hits give low values
[38] = S. cerevisiae deletion strains, locus YJL134W, strain LCB3, hits give low values
[39] = S. cerevisiae deletion strains, locus YJL168C, strain set2, hits give low values
[40] = S. cerevisiae deletion strains, locus YJL187C, strain SWE1 (second series), hits give low values
[41] = S. cerevisiae deletion strains, locus YJR043C, strain POL32, hits give low values
[42] = S. cerevisiae deletion strains, locus YJR075W, strain HOC1, hits give low values
[43] = S. cerevisiae deletion strains, locus YKL009W, strain mrt4, hits give low values
[44] = S. cerevisiae deletion strains, locus YKL068W, hits give low values
[45] = S. cerevisiae deletion strains, locus YKL085W, strain MDH1 (second series), hits give low values
[46] = S. cerevisiae deletion strains, locus YKL085W, strain MDH1, hits give low values
[47] = S. cerevisiae deletion strains, locus YKL190W, strain CNB1, hits give low values
[48] = S. cerevisiae deletion strains, locus YKR001C, strain vps1, hits give low values
[49] = S. cerevisiae deletion strains, locus YLR039C, strain RIC1, hits give low values
[50] = S. cerevisiae deletion strains, locus YLR058C, strain SHM2, hits give low values
[51] = S. cerevisiae deletion strains, locus YLR102C, strain apc9, hits give low values
[52] = S. cerevisiae deletion strains, locus YLR262C, strain YPT6, hits give low values
[53] = S. cerevisiae deletion strains, locus YLR268W, strain sec22, hits give low values
[54] = S. cerevisiae deletion strains, locus YLR330W, strain CHS5, hits give low values
[55] = S. cerevisiae deletion strains, locus YLR342W, strain FKS1 (second series), hits give low values
[56] = S. cerevisiae deletion strains, locus YLR371W, strain rom2, hits give low values
[57] = S. cerevisiae deletion strains, locus YLR418C, strain cdc73, hits give low values
[58] = S. cerevisiae deletion strains, locus YML016C, strain PPZ1, hits give low values
[59] = S. cerevisiae deletion strains, locus YML032C, strain rad52, hits give low values
[60] = S. cerevisiae deletion strains, locus YML124C, strain tub3, hits give low values
[61] = S. cerevisiae deletion strains, locus YMR078C, strain ctf18, hits give low values
[62] = S. cerevisiae deletion strains, locus YMR223W, strain ubp8, hits give low values
[63] = S. cerevisiae deletion strains, locus YMR263W, strain SAP30, hits give low values
[64] = S. cerevisiae deletion strains, locus YMR307W, strain GAS1, hits give low values
[65] = S. cerevisiae deletion strains, locus YNL067W, strain RPL9B, hits give low values
[66] = S. cerevisiae deletion strains, locus YNL128W, strain TEP1, hits give low values
[67] = S. cerevisiae deletion strains, locus YNL153C, strain GIM3, hits give low values
[68] = S. cerevisiae deletion strains, locus YNL233W, strain BNI4, hits give low values
[69] = S. cerevisiae deletion strains, locus YNL250W, strain rad50, hits give low values
[70] = S. cerevisiae deletion strains, locus YNL271C, strain bni1, hits give low values
[71] = S. cerevisiae deletion strains, locus YNL298W, strain CLA4, hits give low values
[72] = S. cerevisiae deletion strains, locus YNL307C, strain MCK1, hits give low values
[73] = S. cerevisiae deletion strains, locus YNL322C, strain KRE1, hits give low values
[74] = S. cerevisiae deletion strains, locus YNR052C, strain pop2, hits give low values
[75] = S. cerevisiae deletion strains, locus YOL006C, strain TOP1, hits give low values
[76] = S. cerevisiae deletion strains, locus YOL012C, strain htz1
[77] = S. cerevisiae deletion strains, locus YOL147C, strain pex11, hits give low values
[78] = S. cerevisiae deletion strains, locus YOR061W, strain CKA2, hits give low values
[79] = S. cerevisiae deletion strains, locus YOR069W, strain VPS5, hits give low values
[80] = S. cerevisiae deletion strains, locus YOR136W, strain idh2, hits give low values
[81] = S. cerevisiae deletion strains, locus YOR144C, strain elg1, hits give low values
[82] = S. cerevisiae deletion strains, locus YOR184W, strain ser1, hits give low values
[83] = S. cerevisiae deletion strains, locus YOR316C, strain cot1, hits give low values
[84] = S. cerevisiae deletion strains, locus YPL055C, strain LGE1, hits give low values
[85] = S. cerevisiae deletion strains, locus YPL241C, strain CIN2, hits give low values
[86] = S. cerevisiae deletion strains, locus YPR119W, strain clb2, hits give low values
[87] = S. cerevisiae deletion strains, locus YPR141C, strain kar3, hits give low values
[88] = S. cerevisiae deletion strains, locus YPR163C, strain tif3, hits give low values
[89] = S. cerevisiae deletion strains, locus YPR167C, strain met16, hits give low values
[90] = S. cerevisiae deletion strains, strain wtn01, hits give low values
[91] = S. cerevisiae strains, strain wild type, hits give low values

Compound: CCOP(=S)(OCC)SCSP(=S)(OCC)OCC
- normalized growth [1]: 0.993
- normalized growth [2]: 1
- normalized growth [3]: 0.961
- normalized growth [4]: 0.978
- normalized growth [5]: 0.956
- normalized growth [6]: 0.89
- normalized growth [7]: 0.97
- normalized growth [8]: 0.986
- normalized growth [9]: 0.957
- normalized growth [10]: 0.979
- normalized growth [11]: 0.989
- normalized growth [12]: 0.984
- normalized growth [13]: 0.806 (active)
- normalized growth [14]: 0.981
- normalized growth [15]: 0.994
- normalized growth [16]: 0.99
- normalized growth [17]: 0.995
- normalized growth [18]: 0.987
- normalized growth [19]: 1.01
- normalized growth [20]: 0.972
- normalized growth [21]: 0.984
- normalized growth [22]: 1
- normalized growth [23]: 0.946
- normalized growth [24]: 0.969
- normalized growth [25]: 0.981
- normalized growth [26]: 0.908
- normalized growth [27]: 0.954
- normalized growth [28]: 1.01
- normalized growth [29]: 0.989
- normalized growth [30]: 0.999
- normalized growth [31]: 0.969
- normalized growth [32]: 0.995
- normalized growth [33]: 0.94
- normalized growth [34]: 0.907
- normalized growth [35]: 0.981
- normalized growth [36]: 0.984
- normalized growth [37]: 0.964
- normalized growth [38]: 0.988
- normalized growth [39]: 0.984
- normalized growth [40]: 0.984
- normalized growth [41]: 0.984
- normalized growth [42]: 0.928
- normalized growth [43]: 0.946
- normalized growth [44]: 0.993
- normalized growth [45]: 0.984
- normalized growth [46]: 0.984
- normalized growth [47]: 1
- normalized growth [48]: 0.978
- normalized growth [49]: 0.868
- normalized growth [50]: 0.982
- normalized growth [51]: 0.983
- normalized growth [52]: 0.829
- normalized growth [53]: 0.981
- normalized growth [54]: 0.992
- normalized growth [55]: 0.996
- normalized growth [56]: 0.985
- normalized growth [57]: 0.932
- normalized growth [58]: 0.988
- normalized growth [59]: 0.989
- normalized growth [60]: 0.996
- normalized growth [61]: 0.997
- normalized growth [62]: 0.98
- normalized growth [63]: 0.981
- normalized growth [64]: 0.954
- normalized growth [65]: 0.971
- normalized growth [66]: 0.918
- normalized growth [67]: 0.987
- normalized growth [68]: 0.982
- normalized growth [69]: 0.982
- normalized growth [70]: 0.991
- normalized growth [71]: 0.979
- normalized growth [72]: 0.987
- normalized growth [73]: 0.981
- normalized growth [74]: 0.986
- normalized growth [75]: 0.788
- normalized growth [76]: 1.08
- normalized growth [77]: 1.01
- normalized growth [78]: 0.964
- normalized growth [79]: 0.995
- normalized growth [80]: 0.988
- normalized growth [81]: 0.989
- normalized growth [82]: 0.968
- normalized growth [83]: 0.969
- normalized growth [84]: 0.914
- normalized growth [85]: 0.989
- normalized growth [86]: 0.993
- normalized growth [87]: 0.949
- normalized growth [88]: 0.994
- normalized growth [89]: 0.979
- normalized growth [90]: 0.981
- normalized growth [91]: 0.982

Compound: CCOP(=S)(OCC)SCSCC
- normalized growth [1]: 1
- normalized growth [2]: 0.979
- normalized growth [3]: 1
- normalized growth [4]: 1
- normalized growth [5]: 0.986
- normalized growth [6]: 0.963
- normalized growth [7]: 1
- normalized growth [8]: 0.998
- normalized growth [9]: 1.01
- normalized growth [10]: 1
- normalized growth [11]: 0.993
- normalized growth [12]: 0.994
- normalized growth [13]: 0.969
- normalized growth [14]: 1.01
- normalized growth [15]: 1
- normalized growth [16]: 1
- normalized growth [17]: 1.01
- normalized growth [18]: 1
- normalized growth [19]: 1
- normalized growth [20]: 1
- normalized growth [21]: 1
- normalized growth [22]: 0.998
- normalized growth [23]: 1
- normalized growth [24]: 0.99
- normalized growth [25]: 1.01
- normalized growth [26]: 0.998
- normalized growth [27]: 0.993
- normalized growth [28]: 1
- normalized growth [29]: 1.01
- normalized growth [30]: 0.997
- normalized growth [31]: 1.01
- normalized growth [32]: 1.01
- normalized growth [33]: 1.01
- normalized growth [34]: 1.06
- normalized growth [35]: 1
- normalized growth [36]: 1.01
- normalized growth [37]: 0.993
- normalized growth [38]: 1
- normalized growth [39]: 1.01
- normalized growth [40]: 1.01
- normalized growth [41]: 1.01
- normalized growth [42]: 1
- normalized growth [43]: 1.01
- normalized growth [44]: 1.01
- normalized growth [45]: 1
- normalized growth [46]: 1
- normalized growth [47]: 1.01
- normalized growth [48]: 0.998
- normalized growth [49]: 1.01
- normalized growth [50]: 1.01
- normalized growth [51]: 1.02
- normalized growth [52]: 0.953
- normalized growth [53]: 0.991
- normalized growth [54]: 0.999
- normalized growth [55]: 1.03
- normalized growth [56]: 1.02
- normalized growth [57]: 0.943
- normalized growth [58]: 1
- normalized growth [59]: 1
- normalized growth [60]: 1.01
- normalized growth [61]: 1
- normalized growth [62]: 1.01
- normalized growth [63]: 0.952
- normalized growth [64]: 1.02
- normalized growth [65]: 0.988
- normalized growth [66]: 1
- normalized growth [67]: 1
- normalized growth [68]: 1
- normalized growth [69]: 1.01
- normalized growth [70]: 1
- normalized growth [71]: 1.02
- normalized growth [72]: 1
- normalized growth [73]: 1.01
- normalized growth [74]: 1.01
- normalized growth [75]: 0.985
- normalized growth [76]: 0.793
- normalized growth [77]: 1
- normalized growth [78]: 0.994
- normalized growth [79]: 1
- normalized growth [80]: 1
- normalized growth [81]: 0.996
- normalized growth [82]: 1.01
- normalized growth [83]: 1
- normalized growth [84]: 0.974
- normalized growth [85]: 0.998
- normalized growth [86]: 0.997
- normalized growth [87]: 1.01
- normalized growth [88]: 1.01
- normalized growth [89]: 1.01
- normalized growth [90]: 1.01
- normalized growth [91]: 1.01
